Measurements as given in PMC11006913.
Substitutions are numbered along the chain they refer to.

What was measured:
Experiment in all cases: PBM; 200 nM protein, PBS
Conditions in all cases: dsDNA, one strand shown
NKX2-5 [1] = biological target: NKX2-5 (Homo sapiens, UniProt P52952 125-210, R139K)
SIX6 [2] = biological target: T1, SIX6 (Homo sapiens, UniProt O95475 114-200, L167I)
T1 sequence: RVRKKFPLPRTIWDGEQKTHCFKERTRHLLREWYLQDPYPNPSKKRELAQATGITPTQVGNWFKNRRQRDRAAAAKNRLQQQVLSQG

SIX6 [3] = biological target: T2, SIX6 (Homo sapiens, UniProt O95475 114-200, L143V)
T2 sequence: T1 sequence with L30V, I54L

SIX6 [4] = biological target: T3, SIX6 (Homo sapiens, UniProt O95475 114-200, H141N)
T3 sequence: T1 sequence with H28N, I54L

SIX6 [5] = biological target: T4, SIX6 (Homo sapiens, UniProt O95475 114-200, T165P)
T4 sequence: T1 sequence with T52P, I54L

SIX6 [6] = biological target: T5, SIX6 (Homo sapiens, UniProt O95475 114-200, L167M)
T5 sequence: T1 sequence with I54M

SIX6 [7] = biological target: T6, SIX6 (Homo sapiens, UniProt O95475 114-200, L143M)
T6 sequence: T1 sequence with L30M, I54L

SIX6 [8] = biological target: T7, SIX6 (Homo sapiens, UniProt O95475 114-200, L143I)
T7 sequence: T1 sequence with L30I, I54L

SIX6 [9] = biological target: T8, SIX6 (Homo sapiens, UniProt O95475 114-200, T165G)
T8 sequence: T1 sequence with T52G, I54L

HOXA2 [10] = biological target: HOXA2 (Homo sapiens, UniProt O43364 129-215, R185T)
Sequence of HOXA2 (Homo sapiens, UniProt O43364 129-215, R185T) (O43364 129-215 R185T): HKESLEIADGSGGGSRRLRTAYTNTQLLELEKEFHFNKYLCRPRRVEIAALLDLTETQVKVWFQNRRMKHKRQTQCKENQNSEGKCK

SIX6 [11] = biological target: T9, SIX6 (Homo sapiens, UniProt O95475 114-200, T139Q)
T9 sequence: T1 sequence with T26Q, I54L

ALX3 [12] = biological target: ALX3 (Homo sapiens, UniProt O95076 139-225, N203Q)
Sequence of ALX3 (Homo sapiens, UniProt O95076 139-225, N203Q) (O95076 139-225 N203Q): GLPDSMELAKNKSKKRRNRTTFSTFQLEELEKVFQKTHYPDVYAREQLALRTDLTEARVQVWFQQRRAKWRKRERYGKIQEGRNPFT

SIX6 [13] = biological target: T10, SIX6 (Homo sapiens, UniProt O95475 114-200, T165A)
T10 sequence: T1 sequence with T52A, I54L

HOXA2 [14] = biological target: HOXA2 (Homo sapiens, UniProt O43364 129-215, R185K)
Sequence of HOXA2 (Homo sapiens, UniProt O43364 129-215, R185K) (O43364 129-215 R185K): as the sequence (O43364 129-215 R185T) above, with T57K counted along it

SIX6 [15] = biological target: T11, SIX6 (Homo sapiens, UniProt O95475 114-200, L167V)
T11 sequence: T1 sequence with I54V

ALX3 [16] = biological target: ALX3 (Homo sapiens, UniProt O95076 139-225)
Sequence of ALX3 (Homo sapiens, UniProt O95076 139-225) (O95076 139-225): as the sequence (O95076 139-225 N203Q) above, with Q65N counted along it

SIX6 [17] = biological target: T12, SIX6 (Homo sapiens, UniProt O95475 114-200)
T12 sequence: T1 sequence with I54L

ALX3 [18] = biological target: ALX3 (Homo sapiens, UniProt O95076 139-225, L168Q)
Sequence of ALX3 (Homo sapiens, UniProt O95076 139-225, L168Q) (O95076 139-225 L168Q): as the sequence (O95076 139-225 N203Q) above, with L30Q, Q65N counted along it

SIX6 [19] = biological target: T13, SIX6 (Homo sapiens, UniProt O95475 114-200, T165I)
T13 sequence: T1 sequence with T52I, I54L

ALX3 [20] = biological target: ALX3 (Homo sapiens, UniProt O95076 139-225, L168V)
Sequence of ALX3 (Homo sapiens, UniProt O95076 139-225, L168V) (O95076 139-225 L168V): as the sequence (O95076 139-225 N203Q) above, with L30V, Q65N counted along it

HOXA2 [21] = biological target: HOXA2 (Homo sapiens, UniProt O43364 129-215, Y150S)
Sequence of HOXA2 (Homo sapiens, UniProt O43364 129-215, Y150S) (O43364 129-215 Y150S): as the sequence (O43364 129-215 R185T) above, with Y22S, T57R counted along it

ALX3 [22] = biological target: ALX3 (Homo sapiens, UniProt O95076 139-225, N203S)
Sequence of ALX3 (Homo sapiens, UniProt O95076 139-225, N203S) (O95076 139-225 N203S): as the sequence (O95076 139-225 N203Q) above, with Q65S counted along it

HOXA2 [23] = biological target: HOXA2 (Homo sapiens, UniProt O43364 129-215)
Sequence of HOXA2 (Homo sapiens, UniProt O43364 129-215) (O43364 129-215): as the sequence (O43364 129-215 R185T) above, with T57R counted along it

NKX2-5 [24] = biological target: NKX2-5 (Homo sapiens, UniProt P52952 125-210)
Sequence of NKX2-5 (Homo sapiens, UniProt P52952 125-210) (P52952 125-210): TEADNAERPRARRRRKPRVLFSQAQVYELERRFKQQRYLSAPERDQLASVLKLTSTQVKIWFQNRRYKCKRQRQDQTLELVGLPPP

HOXA7 [25] = biological target: HOXA7 (Homo sapiens, UniProt P31268 116-202)
Sequence of HOXA7 (Homo sapiens, UniProt P31268 116-202) (P31268 116-202): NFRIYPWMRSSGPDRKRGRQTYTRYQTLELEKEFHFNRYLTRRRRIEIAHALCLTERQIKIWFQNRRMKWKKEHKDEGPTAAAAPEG

HOXA7 [26] = biological target: HOXA7 (Homo sapiens, UniProt P31268 116-202, W177C)
Sequence of HOXA7 (Homo sapiens, UniProt P31268 116-202, W177C) (P31268 116-202 W177C): as the sequence (P31268 116-202) above, with W62C counted along it

HOXC10 [27] = biological target: HOXC10 (Homo sapiens, UniProt Q9NYD6 254-340)
Sequence of HOXC10 (Homo sapiens, UniProt Q9NYD6 254-340) (Q9NYD6 254-340): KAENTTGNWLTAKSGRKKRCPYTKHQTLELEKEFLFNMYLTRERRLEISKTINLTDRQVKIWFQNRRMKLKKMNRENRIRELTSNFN

NKX2-6 = biological target: T14, NKX2-6 (Homo sapiens, UniProt A6NCS4 118-204, R150C)
T14 sequence: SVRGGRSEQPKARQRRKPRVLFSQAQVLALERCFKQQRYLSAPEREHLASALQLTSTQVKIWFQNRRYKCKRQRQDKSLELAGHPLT

HOXD13 [28] = biological target: HOXD13 (Homo sapiens, UniProt P35453 263-343, T313R)
Sequence of HOXD13 (Homo sapiens, UniProt P35453 263-343, T313R) (P35453 263-343 T313R): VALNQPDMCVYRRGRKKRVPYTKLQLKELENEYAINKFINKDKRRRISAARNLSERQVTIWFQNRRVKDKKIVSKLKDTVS

HOXD13 [29] = biological target: HOXD13 (Homo sapiens, UniProt P35453 263-343)
Sequence of HOXD13 (Homo sapiens, UniProt P35453 263-343) (P35453 263-343): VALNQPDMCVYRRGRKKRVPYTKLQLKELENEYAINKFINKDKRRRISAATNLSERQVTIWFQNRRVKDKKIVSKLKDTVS

HOXC10 [30] = biological target: HOXC10 (Homo sapiens, UniProt Q9NYD6 254-340, K271E)
Sequence of HOXC10 (Homo sapiens, UniProt Q9NYD6 254-340, K271E) (Q9NYD6 254-340 K271E): as the sequence (Q9NYD6 254-340) above, with K18E counted along it

HOXD13 [31] = biological target: HOXD13 (Homo sapiens, UniProt P35453 263-343, T313A)
Sequence of HOXD13 (Homo sapiens, UniProt P35453 263-343, T313A) (P35453 263-343 T313A): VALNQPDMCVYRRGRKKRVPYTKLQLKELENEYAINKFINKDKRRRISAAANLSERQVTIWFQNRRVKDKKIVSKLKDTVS

Sequence of NKX2-5 (Homo sapiens, UniProt P52952 125-210, R139K) (P52952 125-210 R139K): as the sequence (P52952 125-210) above, with R15K counted along it

With CAGCGGCC the binding signal (NKX2-5 [1]) was 8.81 upbm affinity estimate (log intensity, higher = more binding, comparable within an allelic series), the binding signal (SIX6 [2]) was 8.85 upbm affinity estimate (log intensity, higher = more binding, comparable within an allelic series) and the binding signal (SIX6 [3]) was 8.77 upbm affinity estimate (log intensity, higher = more binding, comparable within an allelic series). The binding signal (SIX6 [4]) was 8.79 upbm affinity estimate (log intensity, higher = more binding, comparable within an allelic series), the binding signal (SIX6 [5]) was 8.97 upbm affinity estimate (log intensity, higher = more binding, comparable within an allelic series) and the binding signal (SIX6 [6]) was 8.8 upbm affinity estimate (log intensity, higher = more binding, comparable within an allelic series). The binding signal (SIX6 [7]) was 8.83 upbm affinity estimate (log intensity, higher = more binding, comparable within an allelic series), the binding signal (SIX6 [8]) was 8.89 upbm affinity estimate (log intensity, higher = more binding, comparable within an allelic series) and the binding signal (SIX6 [9]) was 8.88 upbm affinity estimate (log intensity, higher = more binding, comparable within an allelic series). For the same sequence, the binding signal (HOXA2 [10]) was 7.12 upbm affinity estimate (log intensity, higher = more binding, comparable within an allelic series), the binding signal (SIX6 [11]) was 8.81 upbm affinity estimate (log intensity, higher = more binding, comparable within an allelic series) and the binding signal (ALX3 [12]) was 7.77 upbm affinity estimate (log intensity, higher = more binding, comparable within an allelic series). The binding signal (SIX6 [13]) was 8.75 upbm affinity estimate (log intensity, higher = more binding, comparable within an allelic series), the binding signal (HOXA2 [14]) was 10.2 upbm affinity estimate (log intensity, higher = more binding, comparable within an allelic series) and the binding signal (SIX6 [15]) was 8.83 upbm affinity estimate (log intensity, higher = more binding, comparable within an allelic series). The binding signal (ALX3 [16]) was 7.75 upbm affinity estimate (log intensity, higher = more binding, comparable within an allelic series), the binding signal (SIX6 [17]) was 8.8 upbm affinity estimate (log intensity, higher = more binding, comparable within an allelic series) and the binding signal (ALX3 [18]) was 7.78 upbm affinity estimate (log intensity, higher = more binding, comparable within an allelic series). For the same sequence, the binding signal (SIX6 [19]) was 8.74 upbm affinity estimate (log intensity, higher = more binding, comparable within an allelic series), the binding signal (ALX3 [20]) was 7.74 upbm affinity estimate (log intensity, higher = more binding, comparable within an allelic series) and the binding signal (HOXA2 [21]) was 10.4 upbm affinity estimate (log intensity, higher = more binding, comparable within an allelic series). The binding signal (ALX3 [22]) was 7.77 upbm affinity estimate (log intensity, higher = more binding, comparable within an allelic series), the binding signal (HOXA2 [23]) was 7.19 upbm affinity estimate (log intensity, higher = more binding, comparable within an allelic series) and the binding signal (NKX2-5 [24]) was 8.82 upbm affinity estimate (log intensity, higher = more binding, comparable within an allelic series).
With ACCGGTCC the binding signal (NKX2-5 [1]) was 8.75 upbm affinity estimate (log intensity, higher = more binding, comparable within an allelic series), the binding signal (HOXA7 [25]) was 8.49 upbm affinity estimate (log intensity, higher = more binding, comparable within an allelic series) and the binding signal (HOXA7 [26]) was 8.3 upbm affinity estimate (log intensity, higher = more binding, comparable within an allelic series). For the same sequence, the binding signal (NKX2-5 [24]) was 8.88 upbm affinity estimate (log intensity, higher = more binding, comparable within an allelic series).
CCCCCCGG was tested, and the binding signal (NKX2-5 [1]) was 8.2 upbm affinity estimate (log intensity, higher = more binding, comparable within an allelic series), the binding signal (HOXC10 [27]) was 9.81 upbm affinity estimate (log intensity, higher = more binding, comparable within an allelic series) and the binding signal (NKX2-6) was 8.56 upbm affinity estimate (log intensity, higher = more binding, comparable within an allelic series). For the same sequence, the binding signal (HOXD13 [28]) was 8.85 upbm affinity estimate (log intensity, higher = more binding, comparable within an allelic series), the binding signal (HOXD13 [29]) was 8.78 upbm affinity estimate (log intensity, higher = more binding, comparable within an allelic series) and the binding signal (HOXC10 [30]) was 9.82 upbm affinity estimate (log intensity, higher = more binding, comparable within an allelic series). The binding signal (HOXD13 [31]) was 8.98 upbm affinity estimate (log intensity, higher = more binding, comparable within an allelic series) and the binding signal (NKX2-5 [24]) was 8.1 upbm affinity estimate (log intensity, higher = more binding, comparable within an allelic series).
